Data taken from ChEMBL document CHEMBL1157539, “Thousands of chemical starting points for antimalarial lead identification” (Nature, 2010).

How the values were obtained:
Type in all cases: functional
[1] = system: Plasmodium falciparum; assay: GSK_TCMDC: Inhibition of Plasmodium falciparum 3D7 in whole red blood cells, using parasite LDH activity as an index of growth. Test compounds present at 2uM
[2] = system: Plasmodium falciparum; assay: GSK_TCMDC: Inhibition of Plasmodium falciparum Dd2 in whole red blood cells, using parasite LDH activity as an index of growth. Test compounds present at 2uM
[3] = system: HepG2; assay: GSK_TCMDC: Percent inhibition of human HepG2 cell line. Test compounds present at 10uM.

| SMILES | Inhibition [1] | Inhibition [2] | Inhibition [3] |
| --- | --- | --- | --- |
| Cc1cccc(OCC2CCN(c3ncc(C(=O)NC4CC4)cc3Cl)CC2)c1 | 90% | 78% | 0% |
| CCc1c[nH]c2c(N(c3ccccc3)S(C)(=O)=O)cc(C(=O)N[C@@H](Cc3ccccc3)[C@H](O)CNCc3cccc(C(F)(F)F)c3)cc12.O=CO | 93% | 98% | 20% |
| COc1ccc2nccc([C@@H](O)CN3CCC(NCCOc4ccncc4)CC3)c2c1.O=C(O)C(=O)O | 100% | 0% | 11% |
| COc1cccc(CNC(=O)NC2CCN(c3ccnc(Nc4ccc(F)cc4)n3)C2)c1 (centres undefined) | 94% | 64% | 20% |
| CCn1c(-c2nonc2N)nc2cnc(Oc3cccc(NC(=O)c4ccc(OCCCN5CCCCC5)cc4)c3)cc21 | 90% | 12% | 38% |
| COc1cccc(CC(=O)N2CCC(n3c(C)nc4ccc(F)cc43)CC2)c1 | 100% | 99% | 0% |
| COc1ccc(OCC(=O)Nc2cc(-c3nc4ccccc4[nH]3)ccc2Cl)cc1 | 94% | 33% | 18% |
| O=C(Nc1ccncc1)c1cc(C(=O)Nc2ccncc2)cc([N+](=O)[O-])c1 | 100% | 50% | 1% |
| Cn1cnc(CCNC(=O)c2ccc(-c3cccc(-c4nc5cc(F)ccc5[nH]4)c3)cc2)c1 | 100% | 24% | 23% |
| COc1ccc2nccc([C@@H](O)CN3CCC(NC(=O)c4ccc5cc[nH]c5c4)CC3)c2c1.CS(=O)(=O)O | 91% | 23% | 21% |
| CCOC(=O)C1=C(C)N=c2sc(=Cc3cc(Cl)ccc3O)c(=O)n2C1c1cc(OC)c(OC)cc1Br (centres undefined) | 97% | 76% | 6% |
| COc1ccc(NC(=O)CSc2nc(-c3ccccc3Cl)ns2)cc1OC | 97% | 63% | 0% |
| CCc1c(CCNCCCCCCNCc2ccc3c(c2CC)OCO3)ccc(OC)c1OC.Cl | 100% | 19% | 38% |
| CN(C)CCN(C)Cc1ccc(-c2cccc(-c3nc4ccccc4[nH]3)c2)cc1.O=C(O)C(F)(F)F | 100% | 78% | 46% |
| Cc1cc(-c2ccnc(Nc3cccc(C#N)c3)n2)cc(C)c1O | 88% | 54% | 50% |
| CS(=O)(=O)O.NC1=NC(CCc2ccccc2)N(c2ccccc2)C(N)=N1 (centres undefined) | 94% | 15% | 1% |
| O=C(Nc1ccc(Cl)c(Cl)c1)Nc1ccc2nccc(N3CCN(Cc4ccccc4)CC3)c2c1 | 100% | 100% | 31% |
| O=C(C=Cc1ccc(-c2nc3ccccc3[nH]2)cc1)NC1CCN(Cc2ccccc2)CC1 | 99% | 88% | 15% |
| Cc1ccc(C)c(CC(=O)N2CCC(n3c(C)nc4ccc(F)cc43)CC2)c1 | 100% | 99% | 0% |
| CN(C)Cc1cccc2nc(-c3csc(Cc4cc(Cl)ccc4OCc4ccccc4)n3)[nH]c12 | 100% | 77% | 14% |
| O=C(Nc1cccc(-c2nc3ccccc3s2)c1)c1ccccc1[N+](=O)[O-] | 85% | 9% | 0% |
| O=S(=O)(Nc1cccc(CCN2CCC(N3CCCCC3)CC2)c1)c1cccc(C(F)(F)F)c1 | 100% | 13% | 25% |
| COc1ccc(C(=O)CCC(=O)N(Cc2ccc(-c3ccc(CNCCc4ccccc4)cn3)cc2)C(C)CN(C)C)cc1F.O=C(O)C(F)(F)F (centres undefined) | 98% | 57% | 20% |
| Cl.N=C(N)Nc1ccc(CCc2ccc(NC(=N)N)cc2)cc1 | 96% | 95% | 57% |

| SMILES | Inhibition [1] | Inhibition [2] | Inhibition [3] |
| --- | --- | --- | --- |
| Cc1cc(N[C@@H](Cc2ccccc2)C(=O)NCc2cccs2)nc(NCCc2ccccc2)n1.O=C(O)C(F)(F)F | 92% | 61% | 6% |
| C[C@H](Cc1ccc(OCCCCCCOc2ccc(C[C@@H](C)NC(=O)[C@H](O)c3cccc(Cl)c3)cc2)cc1)NC[C@H](O)c1cccc(Cl)c1 | 99% | 99% | 39% |
| Fc1ccccc1C=NN=c1cc[nH]c2ccc(C(F)(F)F)cc12 | 100% | 61% | 5% |
| Cc1ccc2nc3ccccc3c(NCCN3CCN(C)CC3)c2c1.Cl | 100% | 6% | 19% |
| CC(C)(CNC(=O)C1CCN(CCOc2ccc(F)c(F)c2)CC1)c1nc(-c2ccc(Cl)c(O)c2)c(-c2ccncc2)[nH]1.Cl | 100% | 19% | 41% |
| O=C(NCc1ccc2c(c1)OCO2)c1nn(CCN2CCC(N3CCCC3)CC2)cc1-c1ccc(Cl)c(Cl)c1 | 94% | 17% | 21% |
| CCCCCCNC(=O)C1Cc2c([nH]c3cc(Cl)ccc23)C2(CCN(Cc3ccccc3)CC2)N1 (centres undefined) | 90% | 56% | 21% |
| CCn1cc2c3c(cc(C(=O)N[C@@H](Cc4ccccc4)[C@H](O)CNC4CCOCC4)cc31)N(C)S(=O)(=O)CC2 | 98% | 98% | 0% |
| Cc1nc2nc(N)nc(N)c2c(C)c1Cc1cccs1.Cl | 95% | 2% | 66% |
| c1ccc2[nH]c(-c3ccc(-c4ccc(CN5CCN(c6ccncc6)CC5)cc4)s3)nc2c1 | 100% | 100% | 25% |
| O=C(Nc1ccc(F)cc1)NC1CCN(c2ccnc3cc(Cl)ccc23)C1.O=C(O)C(F)(F)F (centres undefined) | 100% | 67% | 17% |
| CC(CN(C)C)C(=O)Nc1cccc(-c2cccc(-c3nc4cc(F)ccc4[nH]3)c2)c1 (centres undefined) | 100% | 94% | 29% |
| Cc1cccc2nc(-c3ccc(-c4ccc(NC(=O)C(C)CN(C)C)cc4)s3)[nH]c12 (centres undefined) | 100% | 98% | 23% |
| COc1ccccc1Cn1ccnc1SCC(=O)Nc1cc(C(F)(F)F)ccc1Cl | 96% | 97% | 12% |
| CCOc1cc(C(=O)NC2CC(C)(C)NC(C)(C)C2)ccc1-c1cc2cc(Cl)c(Cl)cc2[nH]1 | 100% | 46% | 37% |
| COc1ccc2[nH]ccc(=NN=Cc3cccc(C)n3)c2c1 | 100% | 99% | 16% |
| Cl.O=C(C=Cc1ccc(F)cc1)NC1CCC(CCN2CCc3ccc(-c4cnccn4)cc3CC2)CC1 (centres undefined) | 99% | 65% | 32% |
| Nc1cccc(CNCc2ccc(-c3cccc(-c4nc5ccccc5[nH]4)c3)cc2)c1.O=C(O)C(F)(F)F | 100% | 78% | 12% |
| O=C(O)C(F)(F)F.OC1CCCN(Cc2cccc(-c3ccc(-c4nc5cc(C(F)(F)F)ccc5[nH]4)cc3)c2)C1 (centres undefined) | 100% | 91% | 27% |
| CCN1CCC(NCc2ccc(-c3ccc(Cl)cc3)cc2)CC1 | 100% | 33% | 25% |
| CCOc1c(N2CCN(CCCCNC(=O)c3ccc(NC(=O)c4ccc(Cl)cc4)cc3)CC2)ccc2ccccc12.Cl | 100% | 45% | 18% |
| CC(C)c1sc(N2CCN(C)CC2)nc1C(=O)NCCc1cccc(Cl)c1.O=C(O)C(F)(F)F | 91% | 15% | 9% |
| CCCCCC(C)C(C)c1cc(OC(N)=O)c2c(c1)OC(C)(C)C=C2c1ccncc1 (centres undefined) | 96% | 0% | 81% |
| Cc1cccc2sc(N(CCCn3ccnc3)C(=O)C=Cc3cccs3)nc12.Cl | 91% | 9% | 0% |
